Measured values from PubChem BioAssay AID624115 (Johns Hopkins Ion Channel Center, 2012).
The whole screen tested about 4,000 compounds, of which about 350 (8.8%) were called active.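 Rule for the calls: active = calcium fluorescence ratio at least three times the spread of buffer wells, meaning a non-specific response in parental cells; inactive = the rest.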 Only a sample is shown.

assay: calcium response in parental HEK293 cells, primary screen, counter-screen for MrgX1 agonist project, cell-based, Fluo-4 calcium flux, duplicate, agonist mode (AID 624115); conditions: parental HEK293, Fluo-4 calcium fluorescence (FDSS), at 10 µM; stronger effect = higher value

Compound	fluorescence ratio F(max-min)/F0
COC(=O)c1ccc(C2C3=C(Nc4nnnn42)c2ccccc2OC3)cc1 (stereo not given)	inactive
O=C1CCCN1CCCNC(=S)Nc1ccc(F)c(Cl)c1	inactive
Cc1cc2ncn(CCCCOc3ccccc3)c2cc1C	inactive
O=C(Nc1ccccc1N1CCCCC1)c1ccc2nccnc2c1	inactive
FC(F)Oc1ccc(NC(=S)NCc2ccco2)cc1Cl	inactive
CCOCc1nnc(NC(=O)CCC2CCCCC2)s1	inactive
Cc1ccc2c(C)c(C(=O)N(C)CCC3CCCCO3)oc2c1C (stereo not given)	inactive
Cc1cc(Nc2cc(N3CCN(C)CC3)nc(Sc3ccc(NC(=O)C4CC4)cc3)n2)n[nH]1	inactive
Cc1nc(N2CCN(c3ccccn3)CC2)c2c(C)c(C(=O)Nc3ccc(F)c(Cl)c3)sc2n1	inactive
O=C(CN1CCN(c2ccccn2)CC1)NC1CCCCC1	inactive
OCCn1c(-c2ccccc2)csc1=Nc1ccccc1	inactive
COc1ccc(-n2c(SCC(=O)NCc3ccco3)nnc2-c2c[nH]c3ccccc23)cc1	inactive
Cc1cccc(NC(=O)COc2ccccc2C)n1	inactive
CC(Oc1ccc2ccccc2c1)C(=O)NNC(=S)NC(=O)c1ccco1 (stereo not given)	inactive
CCNC(=O)c1c(O)c2cccc3c2n(c1=O)CC3	inactive
Cc1ccc(-n2[nH]c(C)c(/C=N/N3C(=O)c4cccc5cccc(c45)C3=O)c2=O)cc1	110 (active)
O=C(NC1CCCCC1)C1c2ccccc2C(=O)N1Cc1ccco1 (stereo not given)	inactive
COc1ccc([N+](=O)[O-])cc1NC(=O)COC(=O)/C=C/c1ccco1	inactive
O=C(c1cccc(S(=O)(=O)Nc2ccccc2Cl)c1)N1CCN(C(=O)c2ccco2)CC1	inactive
COCc1nnc(NC(=O)c2ccc3c(c2)OCO3)s1	inactive
O=C(Nc1ccc(Br)cc1F)C1CC(=O)N(C2CCCCC2)C1 (stereo not given)	inactive
Cc1cccn2c(=O)c(/C=C3\SC(=S)N(CC(C)C)C3=O)c(NCCCOC(C)C)nc12	inactive
CC(C)OCCCNc1ncnc2c1[nH]c1ccc(F)cc12	inactive
CC(=O)N1c2ccc(S(=O)(=O)N3CCCC(C(=O)Nc4cccc(Cl)c4)C3)cc2CC1C (stereo not given)	inactive
Cc1nn(-c2ccccc2)c2c1C(c1ccc(F)cc1)C(C#N)=C(N)O2 (stereo not given)	inactive
Cc1cc(=O)oc2cc(NC(=O)C3CC(=O)N(Cc4ccccc4)C3)ccc12 (stereo not given)	inactive
COCCNC(=O)C1CCN(S(=O)(=O)c2ccc3c(c2)OCCO3)CC1	inactive
CCCCC(=O)Nc1ccc2c(c1)C(=O)NC2=O	inactive
Cc1cc(Br)ccc1NC(=O)c1cnc(N2CCN(c3ccccn3)CC2)c2ccccc12	inactive
O=C(Cc1nc2ccccc2[nH]c1=O)c1ccc(Cl)cc1	inactive
